Test [1] is described as follows: small molecules captured by biotinylated probe aFSTL3 – biochemical, small-molecule microarray, fluorescence 635/667, stem cell growth factor project, primary screen (AID 1064).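 Further: measures binding of the biotinylated anti-FSTL3 antibody to printed compounds.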 The following applies: higher = more signal.
A short description of test [2]: binders from COS7 lysate, DM2A8 probe, primary screen, torsin A project, cell lysate, small-molecule microarray, fluorescence 635/667 (AID 1065). Particulars: higher = more signal, COS7 lysate expressing mutant human TOR1A.
Test [3] can be described thus: small molecules captured by biotinylated probe aFGF2 – biochemical, small-molecule microarray, fluorescence 635/667, stem cell growth factor project, primary screen (AID 1067).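 Further: measures binding of biotinylated aFGF2 protein to printed compounds on slides; z-score merges feature fluorescence and signal-to-noise across triplicate slides.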 Particulars: higher = more signal.
A short description of test [4]: small molecules captured by biotinylated probe aFGF10 – biochemical, small-molecule microarray, fluorescence 635/667, stem cell growth factor project, primary screen (AID 1071).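 Further: score merges 667 nm spot intensity and signal to noise from triplicate slides.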 The following applies: higher = more signal.
For test [5], the target named is Neurogenic locus notch homolog protein 2 (Homo sapiens) (UniProt Q04721). Put plainly: small molecules binding Notch2 protein – biochemical, small-molecule microarray, 635 nm fluorescence, stem cell growth factors, primary screen (AID 1073). Particulars: higher = more signal.
Chain of Neurogenic locus notch homolog protein 2 (Homo sapiens) (Q04721 whole entry, looked up, canonical isoform): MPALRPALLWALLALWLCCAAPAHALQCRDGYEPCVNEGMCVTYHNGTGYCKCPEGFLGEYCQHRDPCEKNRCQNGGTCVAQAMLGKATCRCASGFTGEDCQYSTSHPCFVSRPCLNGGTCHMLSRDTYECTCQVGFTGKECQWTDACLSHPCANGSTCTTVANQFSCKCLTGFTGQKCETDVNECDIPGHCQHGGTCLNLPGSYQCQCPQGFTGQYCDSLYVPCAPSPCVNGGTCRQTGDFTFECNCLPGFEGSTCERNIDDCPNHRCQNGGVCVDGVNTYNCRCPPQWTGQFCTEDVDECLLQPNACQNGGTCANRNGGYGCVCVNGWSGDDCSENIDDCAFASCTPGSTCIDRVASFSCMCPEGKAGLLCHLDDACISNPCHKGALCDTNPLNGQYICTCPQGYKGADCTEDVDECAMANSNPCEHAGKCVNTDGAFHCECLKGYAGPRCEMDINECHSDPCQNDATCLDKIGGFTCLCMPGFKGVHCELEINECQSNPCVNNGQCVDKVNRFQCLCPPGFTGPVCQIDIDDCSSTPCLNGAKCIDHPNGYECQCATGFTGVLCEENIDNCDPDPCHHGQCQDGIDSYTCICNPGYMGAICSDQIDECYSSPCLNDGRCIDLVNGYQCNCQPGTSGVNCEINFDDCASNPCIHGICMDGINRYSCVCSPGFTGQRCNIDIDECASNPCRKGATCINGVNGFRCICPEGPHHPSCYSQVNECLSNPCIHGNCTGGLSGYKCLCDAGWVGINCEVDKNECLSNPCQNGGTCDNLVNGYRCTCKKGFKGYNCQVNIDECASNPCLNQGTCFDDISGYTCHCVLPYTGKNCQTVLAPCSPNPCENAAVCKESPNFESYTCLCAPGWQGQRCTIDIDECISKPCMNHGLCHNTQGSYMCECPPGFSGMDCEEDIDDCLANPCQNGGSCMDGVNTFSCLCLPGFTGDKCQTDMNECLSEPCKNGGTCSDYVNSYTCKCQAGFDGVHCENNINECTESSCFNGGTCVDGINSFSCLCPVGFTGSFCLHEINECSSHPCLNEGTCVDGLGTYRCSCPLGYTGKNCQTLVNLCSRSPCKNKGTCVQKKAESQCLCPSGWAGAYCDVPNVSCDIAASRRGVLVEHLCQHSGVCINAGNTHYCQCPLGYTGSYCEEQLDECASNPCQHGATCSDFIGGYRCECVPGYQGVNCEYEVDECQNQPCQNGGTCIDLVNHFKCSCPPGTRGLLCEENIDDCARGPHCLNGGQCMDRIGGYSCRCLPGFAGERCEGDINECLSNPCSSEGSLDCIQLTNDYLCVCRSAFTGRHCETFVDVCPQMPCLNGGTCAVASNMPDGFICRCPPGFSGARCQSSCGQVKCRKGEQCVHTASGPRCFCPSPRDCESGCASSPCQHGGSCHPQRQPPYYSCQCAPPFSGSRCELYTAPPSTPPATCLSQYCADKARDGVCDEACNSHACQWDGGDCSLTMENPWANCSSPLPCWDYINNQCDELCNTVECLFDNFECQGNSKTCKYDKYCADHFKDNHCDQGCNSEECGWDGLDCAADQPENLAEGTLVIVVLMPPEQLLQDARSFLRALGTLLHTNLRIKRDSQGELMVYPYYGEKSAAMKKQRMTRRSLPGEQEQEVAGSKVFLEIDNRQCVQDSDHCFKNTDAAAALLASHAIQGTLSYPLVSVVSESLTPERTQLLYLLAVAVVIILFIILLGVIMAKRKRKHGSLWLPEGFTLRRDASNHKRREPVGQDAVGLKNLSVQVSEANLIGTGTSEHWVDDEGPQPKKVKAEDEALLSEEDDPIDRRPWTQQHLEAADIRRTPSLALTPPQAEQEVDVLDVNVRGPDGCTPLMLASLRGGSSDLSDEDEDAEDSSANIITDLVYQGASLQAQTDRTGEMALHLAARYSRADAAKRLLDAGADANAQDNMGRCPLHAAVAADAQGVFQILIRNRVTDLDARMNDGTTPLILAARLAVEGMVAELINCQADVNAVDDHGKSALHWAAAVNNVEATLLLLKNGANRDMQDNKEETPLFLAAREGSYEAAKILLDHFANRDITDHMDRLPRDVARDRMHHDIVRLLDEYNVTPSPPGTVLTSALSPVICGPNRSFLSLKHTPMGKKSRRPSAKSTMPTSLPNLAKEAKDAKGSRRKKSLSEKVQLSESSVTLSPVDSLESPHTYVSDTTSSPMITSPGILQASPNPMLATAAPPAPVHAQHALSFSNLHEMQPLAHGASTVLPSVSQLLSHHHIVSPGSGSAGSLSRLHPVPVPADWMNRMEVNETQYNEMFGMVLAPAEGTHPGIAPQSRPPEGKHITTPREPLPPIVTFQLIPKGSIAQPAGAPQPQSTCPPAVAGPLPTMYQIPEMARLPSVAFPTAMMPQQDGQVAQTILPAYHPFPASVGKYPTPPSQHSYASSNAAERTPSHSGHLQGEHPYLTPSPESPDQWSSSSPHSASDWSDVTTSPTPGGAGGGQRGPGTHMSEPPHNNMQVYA
The target in test [6] is Pro-neuregulin-1, membrane-bound isoform (Homo sapiens) (UniProt Q02297). The experiment in a line: small molecules binding neuregulin-1 protein – biochemical, small-molecule microarray, fluorescence 635/667, psychiatric disease protein project, primary screen (AID 1075).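 Further: score combines 667 nm spot fluorescence with signal to noise.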 Particulars: NRG1 binding, 635 nm fluorescence, higher = more signal.
Chain of Pro-neuregulin-1, membrane-bound isoform (Homo sapiens) (Q02297 whole entry, looked up, the tested form may be a part, canonical isoform): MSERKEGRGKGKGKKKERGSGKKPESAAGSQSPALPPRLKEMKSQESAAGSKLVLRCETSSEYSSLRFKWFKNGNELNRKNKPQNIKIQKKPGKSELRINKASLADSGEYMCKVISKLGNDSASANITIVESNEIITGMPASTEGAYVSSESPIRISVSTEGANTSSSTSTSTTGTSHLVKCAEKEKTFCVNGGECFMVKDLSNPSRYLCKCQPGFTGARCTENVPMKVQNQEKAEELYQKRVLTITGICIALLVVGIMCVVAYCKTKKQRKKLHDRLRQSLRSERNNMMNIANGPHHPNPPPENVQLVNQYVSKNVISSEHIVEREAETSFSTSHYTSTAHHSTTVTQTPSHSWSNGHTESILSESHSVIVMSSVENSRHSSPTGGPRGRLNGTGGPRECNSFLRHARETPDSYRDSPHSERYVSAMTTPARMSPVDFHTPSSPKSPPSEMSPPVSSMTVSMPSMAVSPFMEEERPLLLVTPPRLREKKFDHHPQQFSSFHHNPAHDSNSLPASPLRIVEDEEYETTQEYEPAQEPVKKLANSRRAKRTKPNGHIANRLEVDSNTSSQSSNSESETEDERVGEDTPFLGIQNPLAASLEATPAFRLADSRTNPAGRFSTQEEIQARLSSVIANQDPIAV
Test [7] deals with Neuregulin-1 EGF-like domain. Put plainly: small molecules binding NRG1 EGF domain – biochemical, small-molecule microarray, 635 nm fluorescence, primary screen (AID 1081).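 Further: binding of the protein to compounds printed on small-molecule microarray slides.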 The following applies: higher = more signal.
Test [8] can be described thus: FRG1 expression reporter modulators in myotubes – cell-based, C2C12 myotubes, firefly/Renilla luciferase, luminescence, FRG1 inhibition for FSHD, primary screen (AID 1084). The following applies: FRG1 promoter luciferase, higher = more signal, called active from +8 up or from −8 down.
Test [9] can be described thus: small molecules captured by biotinylated probe aFST – biochemical, small-molecule microarray, fluorescence 635/667, stem cell growth factor project, primary screen (AID 1086).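 Further: score merges 667 nm fluorescence with signal-to-noise of each printed compound spot.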 The following applies: higher = more signal.
Test [10] is described as follows: binders of probe aHhip on microarray, primary screen, stem cell growth factor project, biochemical, small-molecule microarray, fluorescence 635/667 (AID 1087).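 Further: score merges spot fluorescence at 667nm with spot signal to noise ratio.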 The following applies: higher = more signal.
Test [11] deals with PRMT1 (protein arginine N-methyltransferase 1). Put plainly: small molecules binding arginine methyltransferase PRMT1 – biochemical, small-molecule microarray, 635 nm fluorescence, primary screen (AID 1088).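 Further: binding of Prmt1 protein to compounds spotted on small-molecule microarray slides.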 The following applies: higher = more signal.
The nature of test [12]: growth effects on S. cerevisiae YJM789 – YJM789 clinical isolate, OD600, 24 h, basal, primary screen (AID 1089).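 Further: growth of clinical yeast isolate S. cerevisiae YJM 789 seeded 1000 cells per well; test concentration not given here.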 Particulars: higher = more signal, called active from +8 up or from −8 down.
Test [13] in a line: S. pombe growth modifiers, basal conditions – strain 972, OD600, 24 h, no modulator, primary screen (AID 1090).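 Further: basal condition with compound alone and no growth modifier present; test concentration not given here.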 Particulars: S. pombe 972 growth, higher = more signal, called active from +8 up or from −8 down.
A short description of test [14]: budding yeast growth modifiers under rapamycin – strain BY4716, OD600, 96 h, primary screen (AID 1091). Further: test concentration not given here. Particulars: S. cerevisiae BY4716 + rapamycin, higher = more signal, called active from +8 up or from −8 down.
Test [15] has as its target Torsin-1A-interacting protein 2 (Homo sapiens) (UniProt Q8NFQ8). Put plainly: small molecules binding lysate-expressed LULL1 – cell lysate, human LULL1 lysate, 635/667 nm fluorescence, primary screen (AID 1092).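 Further: probe is lysate of COS7 cells overexpressing human LULL1; score merges per-feature 667 nm fluorescence with signal-to-noise.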 The following applies: small-molecule microarray, hLULL1 lysate binding, 635 nm fluorescence; higher = more signal.
A short description of test [16]: optical density change of DRC41 E. coli – strain DRC41, OD650, 24 h, E. coli filamentation project, primary screen (AID 1093).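 Further: MC1000 strain lacking acrAB efflux and sulA so SOS filamentation is blocked; test concentration not given here.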 Particulars: E. coli DRC41 growth, higher = more signal, called active from +8 up or from −8 down.
Test [17] is described as follows: probe aLefty2 binding to arrayed compounds – biochemical, biotinylated probe, 635/667 nm fluorescence, primary screen (AID 1094).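 Further: score merges spot fluorescence near 667 nm with spot signal-to-noise ratio.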 Particulars: small-molecule microarray, higher = more signal.
The test system of test [18] is Noggin (protein binding on small-molecule microarray). Put plainly: small molecules binding Noggin protein – biochemical, 635/667 nm fluorescence, primary screen (AID 1095).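 Further: score merges 667 nm feature fluorescence with signal to noise over triplicate slides.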 The following applies: 635 nm fluorescence, higher = more signal.
Test [19] has as its target Neurogenic locus notch homolog protein 3 (Homo sapiens) (UniProt Q9UM47). The experiment in a line: small molecules binding NOTCH3 protein – biochemical, 635/667 nm fluorescence, primary screen (AID 1096). Particulars: small-molecule microarray, 635 nm fluorescence, higher = more signal.
Test [20] is described as follows: probe aEGFR binding to arrayed compounds – biochemical, biotinylated probe, 635/667 nm fluorescence, primary screen (AID 1097).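 Further: probe is a biotinylated anti-EGFR antibody binding compounds printed on slides; score combines fluorescence near 667 nm and signal to noise of each spot.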 Particulars: small-molecule microarray, higher = more signal.

Activity calls are given as the source filed them.

Chain of Torsin-1A-interacting protein 2 (Homo sapiens) (Q8NFQ8 whole entry, looked up): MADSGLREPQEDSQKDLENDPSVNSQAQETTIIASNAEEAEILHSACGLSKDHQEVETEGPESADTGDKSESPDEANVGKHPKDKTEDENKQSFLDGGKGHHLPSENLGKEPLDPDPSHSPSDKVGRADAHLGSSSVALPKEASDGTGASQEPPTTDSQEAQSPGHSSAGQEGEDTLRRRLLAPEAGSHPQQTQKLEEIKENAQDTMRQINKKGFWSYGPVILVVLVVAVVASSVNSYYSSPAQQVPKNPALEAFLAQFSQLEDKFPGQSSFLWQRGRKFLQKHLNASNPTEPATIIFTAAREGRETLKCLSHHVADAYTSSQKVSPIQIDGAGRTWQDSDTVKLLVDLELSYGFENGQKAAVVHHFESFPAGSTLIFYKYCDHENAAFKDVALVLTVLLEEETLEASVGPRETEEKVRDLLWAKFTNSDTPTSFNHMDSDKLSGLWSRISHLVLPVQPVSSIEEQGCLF

As for `CC(C)[Si]1(C(C)C)OCc2cc(-c3ccc(-c4ccc(Cl)c(Cl)c4)o3)nc(-c3ccc(Oc4ccccc4)cc3)c21`, the composite z-score was 0.639 in [1]; -1.11 in [2]; -0.207 in test [3]; -0.738 in [4]; -1.78 in test [5]; -0.762 in [6]. Moreover, the composite z-score in test [7] was -0.6; in test [9], -0.857; in test [10] it was -0.306; in [11], -1.67; in test [15], -1.07; in test [17] it was 0.0358. Besides, the composite z-score is -1.78 in test [18], -1.57 in test [19] and -0.447 in test [20]. The z-score in [8] was 1.52 (inactive); in test [12], 0.797 (inactive); in [13], -0.504 (inactive); in test [14], 2.3 (inactive); in [16] it was -0.888 (inactive).

In the case of `CCOC(=O)C[C@H]1[C@H](OC(=O)c2cc3ccccc3oc2=O)[C@@H](NC(=O)c2ccc(-c3ccccc3)cc2)c2cc(OCCCO)ccc2N1C(=O)Cc1ccc(OC)cc1`, the composite z-score in [1] is -0.428; in test [2] it was 0.0922; in test [3] it was -0.0667; in test [4], 0.67; in [5], 0.992; in test [6], 0.178. Also, the composite z-score in test [7] was 1.18; in test [9] it was 0.494; in test [10], -0.132; in test [11], 1.2; in test [15] it was 1.93; in test [17], -0.212. Moreover, the composite z-score in test [18] was 0.421; in test [19], 1.11; in [20] it was 0.148. Moreover, the z-score in test [8] is 0.228 (inactive); in [12], -0.792 (inactive); in test [13] it was -0.398 (inactive); in test [14] it was -0.077 (inactive); in [16], -0.423 (inactive).

Consider `COc1cc(CO)cc(I)c1O[C@H]1C=C(C(=O)NCCO)C[C@@H](N(CCN2CCOCC2)C(=O)C2CCCO2)[C@@H]1O` (stereo not given in full), for which the composite z-score in test [1] was -0.351; in [2], 0.193; in [3] it was -0.109; in [4], 0.228; in [5], 1.14; in test [6] it was -0.34. For the same molecule, the composite z-score is 0.201 in test [7]; 0.0496 in [9]; -0.0383 in test [10]; -0.15 in [11]; 0.206 in test [15]; -0.172 in [17]. For the same molecule, the composite z-score in test [18] is 0.34; in [19], -0.204; in [20], -0.0106. The z-score in test [8] is 0.104 (inactive); in [12], 0.383 (inactive); in [13], -0.455 (inactive); in test [14], 0.0665 (inactive); in test [16], 2.54 (inactive).

As for `C=C(CCCC)C(=O)CC[C@H](OC(=O)c1ccccc1-c1ccccc1C(=O)O)c1cccc(OCCO)c1`, the composite z-score is 0.0622 in [1]; 0.375 in test [2]; -0.133 in test [3]; -0.416 in test [4]; -1.37 in test [5]; 1.29 in test [6]. The composite z-score in test [7] was 0.652; in test [9], -0.284; in [10], -0.0994; in test [11], 0.317; in test [15], 1; in [17], -0.186. In addition, the composite z-score is 0.135 in test [18], -0.186 in test [19] and -0.221 in test [20]. In addition, the z-score is -0.0278 (inactive) in test [8]; -0.0349 (inactive) in [12]; -0.386 (inactive) in test [13]; -0.678 (inactive) in test [14]; 0.171 (inactive) in test [16].

As for `CN(C)CCCC[C@@H]1NC(=O)[C@H]2C[C@@H](C(=O)NCCCCCCNC(=O)CS)[C@@H](c3cccc(OCCO)c3)N2C1=O`, the composite z-score in test [1] was 0.272; in [2], 0.447; in test [3], -0.135; in test [4], -0.217; in test [5] it was -0.486; in test [6], 0.891. Further, the composite z-score in test [7] is 0.334; in test [9], -0.346; in [10] it was 0.411; in test [11], -0.174; in test [15] it was 0.935; in test [17], 0.0141. Also, the composite z-score in test [18] is -0.0227; in [19] it was -0.289; in test [20] it was -0.146. Also, the z-score in test [8] is 0.47 (inactive); in test [12], -0.522 (inactive); in test [13], -0.221 (inactive); in [14] it was -0.195 (inactive); in [16], -0.12 (inactive).
